Reference: PubChem BioAssay
Calls of active or inactive are those of the source.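 The calls were made as follows, unless noted: active = fluorescence slope after compound addition differing from the mean of all screened samples at 99.7% confidence, in either direction; inactive = the rest.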

Columns and labels:
[1] = inhibitors of TNFa-induced NFkB p65 translocation, primary screen, imaging, HUVEC, MLSMR starter and 10KST1 sets (AID 438;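 active = inhibition above 20% together with a positive visual image hit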;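 also: compound added about 3h40 before a 20 min TNFalpha stimulation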;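 as to inhibition: signal is the nuclear over cytoplasmic p65 intensity ratio per well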); settings: HUVEC TNFa-induced p65 nuclear translocation; cell count: measured here: nuclei count (cytotoxicity indicator), at 2.08 µM; inhibition: at 2 µM, stronger effect = higher value, 0% TNFa-plus-vehicle, 100% no-TNFa wells
[2] = inhibitors of mutant huntingtin aggregation, primary screen, imaging, exon1htt(103Q)mCFP cells, high-content imaging (AID 483;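 active = visual image review flags a hit and inhibition of aggregation exceeds 20%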;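 also: compound exposure lasted 3 days before fixation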;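 as to nuclei count: percent of the per-plate median nuclei count of sample wells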); settings: exon1htt(103Q)mCFP cell line, aggregate imaging, at 2 µM; inhibition of aggregation: stronger effect = higher value; nuclei count: measured here: cell count, toxicity
[3] = inhibitors of E-selectin induction by TNFa, primary screen, imaging, HUVEC, immunofluorescence, MLSMR starter and 10KST1 sets (AID 487;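 active = visually confirmed hit in the image check and inhibition above 20%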;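 as to inhibition: signal is fraction of cell area covered by stained E-selectin grains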;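 as to nuclei count: 100% = median nuclei count of all wells on the same plate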); settings: HUVEC TNFalpha-induced E-selectin immunofluorescence imaging, at 2 µM; inhibition: stronger effect = higher value; nuclei count: measured here: cell number, toxicity
[4] = molecular target: Voltage-gated potassium channel subunit beta-2 (Rattus norvegicus) (UniProt P62483); assay: KvBeta enzyme negative modulators, primary screen, biochemical, NADPH fluorescence (AID 622;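 active = fluorescence slope higher than the sample average by over 3 SD, cut at about -0.22 in these data, passing the limit was not always enough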;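 also: slope of raw intensity against log time taken from 70 to 1610 s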); settings: recombinant KvBeta, 4-cyanobenzaldehyde reduction, at 10 µM, stronger effect = higher value
Voltage-gated potassium channel subunit beta-2 (Rattus norvegicus), sequence (P62483 whole entry, looked up): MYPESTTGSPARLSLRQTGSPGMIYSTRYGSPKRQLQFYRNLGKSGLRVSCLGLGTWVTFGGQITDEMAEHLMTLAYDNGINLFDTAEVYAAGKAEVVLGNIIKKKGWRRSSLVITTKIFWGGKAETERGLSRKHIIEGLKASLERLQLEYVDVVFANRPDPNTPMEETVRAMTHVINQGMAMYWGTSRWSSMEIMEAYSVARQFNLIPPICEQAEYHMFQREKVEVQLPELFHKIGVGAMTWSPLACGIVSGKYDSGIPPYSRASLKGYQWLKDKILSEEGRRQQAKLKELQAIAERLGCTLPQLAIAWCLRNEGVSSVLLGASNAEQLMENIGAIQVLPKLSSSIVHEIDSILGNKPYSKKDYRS

[5] = molecular target: Voltage-gated potassium channel subunit beta-2 (Rattus norvegicus) (UniProt P62483); assay: KvBeta positive modulators, primary screen, biochemical, NADPH fluorescence (AID 623;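 active = NADPH fluorescence slope more negative than the mean of all samples by about 3 SD, 99.7% confidence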;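 also: fluorescence intensity change per second fitted from 20 to 320 s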); settings: Recombinant KvBeta, NADPH fluorescence decrease slope, 10 min; at 10 µM; stronger effect = lower value
[6] = molecular target: Alpha-2C adrenergic receptor (Homo sapiens) (UniProt P18825); assay: modulators of alpha2C/GIRK thallium flux, primary screen, cell-based, HEK293 alpha2C/GIRK1/2 (AID 624); settings: thallium flux BTC fluorescence, at 10 µM, actives lie on both sides;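 also: slope of fluorescence ratio to pre-addition baseline per second over 15 to 24 s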
Alpha-2C adrenergic receptor (Homo sapiens), sequence (P18825 whole entry, looked up): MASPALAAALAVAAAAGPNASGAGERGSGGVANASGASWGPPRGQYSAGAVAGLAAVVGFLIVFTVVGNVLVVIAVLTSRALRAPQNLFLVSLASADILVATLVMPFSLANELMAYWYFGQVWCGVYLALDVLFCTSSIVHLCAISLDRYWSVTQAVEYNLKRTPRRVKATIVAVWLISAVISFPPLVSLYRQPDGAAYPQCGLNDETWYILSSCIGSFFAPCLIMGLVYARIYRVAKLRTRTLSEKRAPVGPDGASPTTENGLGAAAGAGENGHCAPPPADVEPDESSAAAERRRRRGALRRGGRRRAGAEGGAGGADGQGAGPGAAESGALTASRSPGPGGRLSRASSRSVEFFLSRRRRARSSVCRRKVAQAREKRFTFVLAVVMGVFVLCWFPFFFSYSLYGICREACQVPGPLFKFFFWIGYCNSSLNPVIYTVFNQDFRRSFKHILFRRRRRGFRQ

[7] = inhibitors of Sendai virus-induced IRF3 signaling, primary screen, TLR/RLR signaling modifier project, cell-based, Sendai virus stimulus, luciferase, 10K MLSCN set (AID 602276;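 active = inhibition at or above 50% at 10 µM; inactive = inhibition below 50%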;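 also: firefly luciferase from ISG56 promoter only with Renilla not read in this screen; 0% = Sendai virus plus DMSO and 100% = medium plus DMSO without virus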); settings: HEK293 RL24 IRF3 luciferase reporter, at 10 µM, stronger effect = higher value
[8] = inhibitors of poly I:C-induced TLR3 signaling, primary screen, cell-based, poly I:C stimulus, luciferase, 10K MLSCN set (AID 602277;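 active = inhibition of the reporter signal at or above 50%; inactive = inhibition below 50%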); settings: HEK293-TLR3 RL24 IRF3 luciferase reporter, at 10 µM, stronger effect = higher value

Row | SMILES | cell count [1] | inhibition [1] | inhibition of aggregation [2] | nuclei count [2] [%] | inhibition [3] | nuclei count [3] [%] | fluorescence slope [4] | NADPH fluorescence slope [5] | slope [6] | inhibition [7] | inhibition [8]
1 | COc1ccc2c(c1OC)C(=O)OC2CC(=O)c1ccc(O)cc1 (centres undefined) | 556 | -1.1% (inactive) | -3.9% (inactive) | 114 | 43.4% (inactive) | 42.6 | -0.447 (inactive) | -4.1e-05 (inactive) | 0.00258 (inactive) | 4.78% (inactive) | 26.9% (inactive)
2 | O=C(OCC(=O)N1CCC(Cc2ccccc2)CC1)c1ccc[nH]c1=O | 496 | -25.6% (inactive) | -14.9% (inactive) | 107 | -41.6% (inactive) | 88.7 | -0.341 (inactive) | -9.5e-06 (inactive) | 0.00527 (inactive) | 3.7% (inactive) | 6.66% (inactive)
3 | Cc1ccc(SC(C)c2nc(-c3ccccc3)no2)cc1 (centres undefined) | 283 | -7.5% (inactive) | 8.1% (inactive) | 105 | 51.9% (active) | 42.1 | -0.416 (inactive) | -4.5e-05 (inactive) | 0.00449 (inactive) | -11.7% (inactive) | -42.5% (inactive)
4 | Clc1cccc(-c2nnc3sc(-c4ccccc4)nn23)c1 | 625 | -3% (inactive) | -8% (inactive) | 108 | -30.8% (inactive) | 104 | -0.372 (inactive) | -5.3e-05 (inactive) | 0.0065 (inactive) | -35.9% (inactive) | -59.7% (inactive)
5 | CCOC(=O)c1cccc(NC(=O)CSc2nnc(-c3cccnc3)n2CC)c1 | 517 | -6.7% (inactive) | 1.2% (inactive) | 82.2 | -12.8% (inactive) | 112 | -0.506 (inactive) | -2.6e-05 (inactive) | 0.00514 (inactive) | 12.5% (inactive) | 11.6% (inactive)
6 | CCCCN(CC)CCNC(=O)c1cc2c(C)nc3ccccc3c2o1 | 656 | 0.3% (inactive) | -11.7% (inactive) | 103 | -28.4% (inactive) | 110 | -0.544 (inactive) | -3.2e-05 (inactive) | 0.00664 (inactive) | 5.91% (inactive) | 47% (inactive)
7 | O=C1C2C3C=CC(C3)C2C(=O)N1c1cccc(N2C(=O)C3C4C=CC(C4)C3C2=O)n1 (centres undefined) | 227 | 8.4% (inactive) | -5.5% (inactive) | 109 | -160% (inactive) | 137 | -0.549 (inactive) | -1.2e-05 (inactive) | 0.00682 (inactive) | 3.37% (inactive) | 21.6% (inactive)
8 | COc1ccc(CCNC(=O)CSCc2n[nH]c(=O)[nH]2)cc1OC | 330 | 1.6% (inactive) | -15.4% (inactive) | 99.5 | -97.5% (inactive) | 131 | -0.476 (inactive) | -3.9e-05 (inactive) | 0.00502 (inactive) | 19.2% (inactive) | 24.3% (inactive)
9 | COc1cccc(C2C3=C(N=C4SCC(=O)N42)c2ccccc2CC3)c1OC (centres undefined) | 680 | 1.6% (inactive) | -10.8% (inactive) | 107 | -15.3% (inactive) | 98.5 | -0.442 (inactive) | 4.1e-05 (inactive) | 0.00306 (inactive) | -0.493% (inactive) | 29.3% (inactive)
10 | Cc1cc(C)n(-c2ccc(C(=O)Nc3ccc4c(c3)OCCO4)cc2)n1 | 529 | -16.3% (inactive) | -2.4% (inactive) | 103 | 11.9% (inactive) | 110 | -0.254 (inactive) | -2.3e-05 (inactive) | 0.00537 (inactive) | -19.7% (inactive) | -108% (inactive)
11 | CCn1ncc(Cl)c1C(=O)Nc1ccncc1 | 587 | -6.1% (inactive) | -21.9% (inactive) | 56.2 | -41% (inactive) | 101 | -0.577 (inactive) | -5.6e-05 (inactive) | 0.00342 (inactive) | 3.99% (inactive) | -1.03% (inactive)
12 | O=C(NCC(=O)N(Cc1cccs1)C(C(=O)NC1CCCC1)c1ccncc1)c1ccco1 (centres undefined) | 478 | -2.9% (inactive) | -19.3% (inactive) | 107 | -26.6% (inactive) | 114 | -0.25 (inactive) | -2e-05 (inactive) | 0.00557 (inactive) | 13.3% (inactive) | 16.2% (inactive)
13 | Cc1sc2ncn3ncnc3c2c1C | 546 | -10% (inactive) | -1.7% (inactive) | 41.8 | 25.3% (inactive) | 102 | -0.617 (inactive) | -3.8e-05 (inactive) | 0.00315 (inactive) | -16.9% (inactive) | -56.2% (inactive)
14 | COC(=O)c1ccccc1NC1c2ccccc2C(=O)N1c1cccnc1 (centres undefined) | 725 | -6.7% (inactive) | -10.5% (inactive) | 100 | -26.4% (inactive) | 112 | -0.53 (inactive) | -4.7e-05 (inactive) | 0.00566 (inactive) | 5.35% (inactive) | 16.8% (inactive)
15 | CCOP(=O)(c1ccc(N(C)C)cc1)C(O)c1ccccc1OC (centres undefined) | 728 | -5.5% (inactive) | -2.8% (inactive) | 113 | -31.9% (inactive) | 116 | -0.387 (inactive) | 4.7e-05 (inactive) | 0.00598 (inactive) | 1.78% (inactive) | 10.6% (inactive)
16 | CCOC(=O)c1cccc(NC2c3ccccc3C(=O)N2Cc2ccco2)c1 (centres undefined) | 700 | -2.3% (inactive) | 10.2% (inactive) | 117 | -10.9% (inactive) | 119 | -0.554 (inactive) | -4.1e-05 (inactive) | 0.00706 (inactive) | 6.59% (inactive) | 17.6% (inactive)
17 | CC(C)COc1ccc(C2NC(=O)NC2=O)cc1 (centres undefined) | 718 | -10.2% (inactive) | -12.5% (inactive) | 117 | 74.1% (inactive) | 91.5 | -0.452 (inactive) | -2.2e-05 (inactive) | 0.00367 (inactive) | 1.04% (inactive) | 19.9% (inactive)
18 | CCSc1nnc(NC(=O)c2csc(C)c2)s1 | 366 | 4.2% (inactive) | 12.8% (inactive) | 101 | -18.6% (inactive) | 104 | -0.592 (inactive) | -1.3e-05 (inactive) | 0.00352 (inactive) | -36.6% (inactive) | -89.7% (inactive)
19 | Cc1cc(NC(=O)CCOc2ccccc2)no1 | 403 | -11.8% (inactive) | -20.8% (inactive) | 113 | 35.5% (inactive) | 64.3 | -0.455 (inactive) | -5e-05 (inactive) | 0.00305 (inactive) | 6.04% (inactive) | 23.9% (inactive)
